Molecules are shown by their SMILES. The whole screen tested about 69,000 compounds, of which about 8,600 (12%) showed an effect of 50% or more. Only a selection was taken, and strong results are over-represented in it overall.

This experiment concerns Plasmodium berghei. Briefly: Screen against P. berghei liver stage (PbLuc), transformed with Luciferase, at 10uM. The class given is functional, HepG2. The following applies: tested at 10 uM.
Take `Cc1ccc(-c2ncc(C(=O)NS(C)(=O)=O)s2)c(C)c1`: the INHIBITION was found to be -2.53%. As to `CC(C)c1noc(CCC(=O)NC(C)c2nnc3n2CCCCC3)n1` (centres undefined), the INHIBITION is recorded as 11.8%. The value for `Cc1cc(N(C)C)nc(C2CCCN2)n1` (centres undefined) was 15.5%; that for `CS(=O)(=O)Cc1ccc(CNC(=O)N2CCC(C(N)=O)C2)cc1` (centres undefined) was 2.97%; that for `COc1cc(C#N)ccc1OCC(=O)NS(=O)(=O)c1cccnc1` was 19.4%. As for `Cc1nc2ncc3c(=O)n(C)ccc3n2n1`, the INHIBITION is 0.647%. The value for `CN(Cc1ccc([S+](C)[O-])cc1)c1ccc(C(F)(F)F)cn1` (centres undefined) was 52.2%.

For `CNc1cc(C)nc(NC2CCCN(C3Cc4ccccc4C3)C2)n1` (centres undefined), the INHIBITION amounted to 79.4%. In the case of `O=C1CN(C(=O)c2cccc(OCc3cscn3)c2)CCN1`, the INHIBITION is listed as 61.5%. Take `FC(F)(F)c1cccc(OC2CCN(Cc3ncc[nH]3)CC2)c1`: the INHIBITION is recorded as 79.7%. `COc1cc2c(c(OC)c1OC)CCN(CCn1nc(C)cc1C)CC2`: the INHIBITION turned out to be 36.3%.

Consider `CCOCCNCc1cc(O)c2cc(C)ccc2n1`, for which the INHIBITION worked out at 53.3%. With `N#Cc1ccc(CC(=O)N2CCC(Nc3cccnn3)CC2)cc1`, the INHIBITION is listed as -3.7%. The value for `Cc1nc(Cn2c3c(ccc2=O)CCN(CC2CCC2)CC3)cs1` was -18.5%. For the compound `CC(=O)NCCC(=O)NCC1(c2c(F)cccc2F)CCCC1`, the INHIBITION is 24.2%. As to `CNC(=O)C1(C)CCCN1Cc1cnn(C)c1C` (centres undefined), the INHIBITION was determined as 37.8%. Consider `COc1cccc2c(=O)n(CCN3CCNCC3)cnc12`, for which the INHIBITION is -109%. With `CC(C)n1[nH]c(=O)c2c1NC(=O)CSC2c1ccc(OCC(N)=O)cc1` (centres undefined), the INHIBITION is given as 6.83%. Turning to `O=C(c1cc2c([nH]c1=O)CCC2)N1CCCCC1c1cccc(F)c1` (centres undefined), the INHIBITION came to 54.7%. For the compound `CC(C)NC(=O)N(C)C1CCN(c2ccccc2Cl)C1=O` (centres undefined), the INHIBITION was -6.61%. In the case of `O=C(NCCNc1cnccn1)N1CCN(c2nccs2)CC1`, the INHIBITION was determined as 29.2%. Take `CN(C)c1cc(N(C)Cc2cc(C(C)(C)C)n[nH]2)ncn1`: the INHIBITION is -82.7%.

As for `Cc1cc(C2CCCN(CC(=O)N3CCc4ccccc43)C2)n[nH]1` (centres undefined), the INHIBITION came to 15.2%. Consider `C[C@@H]1CN(S(C)(=O)=O)C[C@]12CCN(Cc1cccnc1)C2=O`, for which the INHIBITION was -28.2%. With `O=c1ccc2c(n1Cc1cccnc1)CCN(C1CCOC1)CC2` (centres undefined), the INHIBITION is reported as 39.4%. Regarding `Cc1nn(C)c(C)c1C1CCCN1Cc1cccc(OCC(N)=O)c1` (centres undefined), the INHIBITION is 72.9%. As for `CS(=O)(=O)N1CCc2ncc(CNC(=O)C3CCC3)n2CC1`, the INHIBITION was -18.2%. For the compound `Fc1ccc(CN2CCC3(CC2)CCN(c2ncccn2)CC3)cc1`, the INHIBITION is listed as 56.7%.

`CCN(CC)CCCNC(=O)C(C)n1cc(Br)cn1` (centres undefined): the INHIBITION is on record as -1.33%. Consider `CN(C)C1CCCN(C(=O)CCc2csc(N)n2)CC1` (centres undefined), for which the INHIBITION is recorded as 33.9%. On to `O=C(CC1CC1)N1CCC2(CCCN(CCOc3ccccc3)C2)C1` (centres undefined), for which the INHIBITION came out at 27.2%. As to `CC1(C(=O)N2CCOCC2)CN(Cc2ncc[nH]2)CCO1` (centres undefined), the INHIBITION was 27.8%. `CC(c1ccc(Cl)cc1)N1CCN(CCCS(C)(=O)=O)CC1` (centres undefined): the INHIBITION was -5.1%. With `Cc1n[nH]c(C)c1Sc1ccccc1NC(=O)N1CCOCC1`, the INHIBITION came to 30.3%.

On to `Fc1cccc(C(NCc2ncc[nH]2)c2ccccn2)c1` (centres undefined), for which the INHIBITION stood at -13.2%. `O=C(OCC1CCN(c2ccccc2)C1)c1cscn1` (centres undefined): the INHIBITION is 51.7%.

`Cc1nc(CN2CCO[C@@H]3CN(C(=O)CC4CC4)C[C@@H]3C2)cs1`: the INHIBITION was 9.63%. For `O=C(Nc1ccccc1)c1cccc(S(=O)(=O)NC[C@@H]2C[C@H](F)CN2)c1`, the INHIBITION turned out to be 60.2%.

Consider `CC(C)(C)c1ncc(C(=O)NCc2cccc(C(=O)N3CCCC3)c2)s1`, for which the INHIBITION was determined as -12.9%. `Cc1ncc(C(=O)N2CCCC2c2c(C)nn(C)c2C)s1` (centres undefined): the INHIBITION is reported as 23.2%. The value for `CC(Cn1ccnc1)NC(=O)N1CCN(Cc2ccsc2)CC1` (centres undefined) was 31.9%; that for `Cc1ccc(CN2Cc3c(C(=O)N4CCOCC4)nn(C)c3C2)s1` was -17.1%; that for `CCC(CC)C(=O)NCc1c(C)nn(C)c1N1CCCN(C)CC1` was 24.6%. `Cn1ccc(C(=O)N2C[C@@H]3CCN(c4cnccn4)C[C@@H]3C2)n1`: the INHIBITION was 24%.

For `COc1cc(C(F)(F)F)sc1C(=O)O`, the INHIBITION worked out at 20.8%. The value for `O=c1cc(N2CCCCC2)cnn1C[C@H](O)CO` was 2.7%; that for `CCCN1CCN(S(=O)(=O)c2ccccc2OC)[C@H]2CS(=O)(=O)C[C@H]21` was 65.7%.

Regarding `Cc1nccn1-c1ccc(CNC(=O)c2ccc(O)nc2)cn1`, the INHIBITION worked out at 38.3%. Take `CS(=O)(=O)N1CCn2c(C(=O)N3CCOCC3)cnc2C1`: the INHIBITION was 52.6%. Consider `CCN(CC1CCCO1)S(=O)(=O)c1cc(NC(C)=O)ccc1C` (centres undefined), for which the INHIBITION is reported as 47.7%. As to `CC(C)CN1CCC(NC(=O)c2ccc(F)cc2I)CC1`, the INHIBITION came out at 50.1%. The value for `NC(=O)CN1CCC(C(=O)NCCn2cc(Cl)cn2)CC1` was 61%; that for `CN(C(=O)CN1CCc2nn(C)c(=O)cc2C1)c1nccs1` was 29%. Turning to `Cc1ccc(C(=O)N2CCN(Cc3cccs3)CC2)n1C`, the INHIBITION came out at 19.4%.

As to `CC(=O)N(Cc1ncc(C(C)C)o1)C1CCN(Cc2cc(C)no2)C1` (centres undefined), the INHIBITION was 13.95%. With `CC(=O)N1CCc2c(nc(N(C)C)nc2N(C)CCO)C1`, the INHIBITION is 31.6%. Turning to `O=C(Cn1cccnc1=O)NC(Cc1ccsc1)c1nccs1` (centres undefined), the INHIBITION is recorded as 29.3%. The value for `Cc1ccc(CN2CCn3cc(CN(C)Cc4ccco4)nc3C2)o1` was -3.16%; that for `CNC(=O)[C@@H]1[C@H]2CNCCN2C[C@H]1c1ccccc1` was 11.6%. Consider `c1csc(CN2CCc3nnc(COc4cncnc4)n3CC2)c1`, for which the INHIBITION is 20.5%. The value for `CCc1noc(CN(C)Cc2cc(Br)ccc2OC)n1` was 30.9%; that for `Cc1noc([C@H]2COC[C@H]3CN(C(=O)Cc4ccccc4F)C[C@H]32)n1` was 12.7%; that for `Fc1ccc(CN2CCCC(c3nnc(-c4cnccn4)o3)C2)cc1F` (centres undefined) was 58.6%. The value for `COC(=O)CN(C(=O)c1cc(C(C)C)no1)c1cccc(F)c1` was 7.38%.

Take `COCCNC(=O)[C@H]1C[C@@H]2CCN(Cc3nccs3)C[C@H]2O1`: the INHIBITION is listed as 56.7%. On to `Cc1ccc2c(c1)[C@@H](CC(=O)N(C)C)CCO2`, for which the INHIBITION was found to be 14.5%. With `c1ccc(Oc2ncccc2CNCc2ccccn2)cc1`, the INHIBITION is on record as 19.7%. The value for `c1ccc(NCc2cccc(OCCN3CCOCC3)c2)nc1` was -8.25%. The value for `O=C(NCCCNc1ccc(C(F)(F)F)cn1)c1ccccc1` was 10.65%; that for `NS(=O)(=O)CCNC(=O)C1(c2ccc(Br)cc2)CC1` was -8.19%.

With `Cc1nonc1OCCNC(=O)COc1ccc(F)cc1F`, the INHIBITION is recorded as 7.92%.

As for `COc1cccc(CSCC(=O)NCc2cccnc2)c1`, the INHIBITION came to 54.5%. The value for `CN1CC=C(c2noc(CCC(=O)N3CCc4ccccc4C3)n2)CC1` was 77.2%; that for `COCCN1CCC(CNC(=O)C2(c3cc(C)cc(C)c3)CC2)CC1` was 26.5%; that for `O=C(NCCNc1cnccn1)N1CCCC(N2CCCC2)C1` (centres undefined) was 37.4%. With `Nc1nc(CCC(=O)N2C[C@H](c3ccccc3)[C@@H](N)C2)cs1`, the INHIBITION is on record as 51%. For `c1cnnc(N[C@@H]2CC[C@@H]3CN(Cc4ccc5[nH]ccc5c4)C[C@@H]32)c1`, the INHIBITION is given as 27.2%. The value for `Cc1cccc(-c2nccn2-c2cccc(CC(=O)O)c2)n1` was 11.9%. The value for `O=C(c1cnccn1)N1C[C@@H]2OCC(=O)N(CC3CCCCC3)[C@@H]2C1` was 26.4%; that for `CC(NC(=O)NCc1ccccc1Cl)c1ccccn1` (centres undefined) was -49.5%; that for `CNC(=O)N1CCOCC1c1c(C)nn(C)c1C` (centres undefined) was 28.7%. For the compound `Cc1ccc2c(n1)N(CC1CC1)CCN(S(=O)(=O)C1CC1)C2`, the INHIBITION came out at -63.5%. For the compound `O=C(c1ccco1)N1CC(S(=O)(=O)c2ccc(Cl)cc2)C1`, the INHIBITION was found to be 50.5%.

Take `CCS(=O)(=O)N1CCc2c(cccc2NC(=O)NCCOC)C1`: the INHIBITION is on record as 3.95%. Consider `Cn1nc(C(=O)NC2CC2)cc1NC(=O)C1CC1`, for which the INHIBITION is on record as 75.3%.

Regarding `Cc1ccc(CN(C)Cc2ncc(C(C)(C)C)o2)o1`, the INHIBITION was determined as 46.4%. Take `Cc1noc(C)c1CN(C)c1ncnc2ccccc12`: the INHIBITION is listed as 35.6%. With `Cn1ncc2c(NC3CCC(N)CC3)nc(C(C)(C)C)nc21` (centres undefined), the INHIBITION turned out to be 40.5%. Turning to `O=C(c1c[nH]c(=O)[nH]c1=O)N1CCCC(c2nccn2CC2CCC2)C1` (centres undefined), the INHIBITION was found to be 22%. On to `CCCOCCN1CCN(c2ncnc3[nH]ccc23)CC1`, for which the INHIBITION came to -24%. The value for `Cc1c(C(C)NC2CCN(C(C)C)CC2)cnn1-c1ccc(F)cc1F` (centres undefined) was 46.9%. In the case of `c1cc(NCc2cscn2)cc(OCCN2CCCCC2)c1`, the INHIBITION is listed as 56.1%.

Consider `CCN(CC)[C@@H]1CN(C(=O)c2ccnnc2)[C@@H]2CCCO[C@H]12`, for which the INHIBITION is -62.8%. The value for `CN1CC(c2ccccc2)CC12CCN(C(=O)c1cncc(Cl)c1)CC2` (centres undefined) was 8.47%; that for `Cn1cc(C(=O)N(Cc2ccco2)Cc2cccs2)ccc1=O` was 34%; that for `Cn1cnnc1S(=O)(=O)Cc1cc(Cl)c2c(c1)OCO2` was 68.4%. Take `COc1ccccc1C(=O)N(C)C1CCN(c2ccccn2)CC1`: the INHIBITION came to 19.5%. Take `CCOc1cc(C(=O)N2CCN(C)CC2)cc2occc12`: the INHIBITION is on record as 44.1%. For `Cc1noc(C2(C)CCCN(C(=O)c3cccnc3)C2)n1` (centres undefined), the INHIBITION was found to be 25.6%. On to `Cn1cc(CN2CCCC3(CCN(c4nncs4)C3)C2)cn1` (centres undefined), for which the INHIBITION worked out at 22.4%. `CN(C)CCN(C)c1nc(CCc2ccccc2)nc2c1cnn2C`: the INHIBITION is reported as -13.4%. For the compound `CN1CCN(c2ccccc2NC(=O)NCCc2ccccc2)CC1`, the INHIBITION worked out at 64.3%. Turning to `CC(C)(C)c1cnc(CNCC2CCCN2c2cccnn2)o1` (centres undefined), the INHIBITION is 34.1%. `O=C(c1ccncc1)N1C[C@@H](OCc2cccnc2)[C@H]2OCCC[C@H]21`: the INHIBITION is 10.6%. With `C[C@@H](N)C(=O)N1CC2(CCNCC2)c2cc(Cl)ccc21`, the INHIBITION worked out at 33.4%. As to `Cc1cc(C)n(CC2CCCN2C(=O)c2nccc3ccccc23)n1` (centres undefined), the INHIBITION was determined as -144%. For the compound `CSc1ccccc1C(=O)N1CCOC(CCN(C)C)C1` (centres undefined), the INHIBITION is listed as 12.1%. The value for `CN(C)c1cc(CNc2cncc(-n3cccn3)n2)ccn1` was -6.14%. Consider `CC(=O)NCC(=O)N1Cc2c(-c3cccc(C)c3)nc(N)nc2C1C` (centres undefined), for which the INHIBITION is 34%.

These data come from ChEMBL document CHEMBL4513216, “Probing the Open Global Health Chemical Diversity Library for Multistage-Active Starting Points for Next-Generation Antimalarials” (ACS Infect Dis, 2020).
